A selection: hits, their analogues and other compounds. The true share with any hit is near 2.8%.
KCNH2 3.1 block: qHTS for Inhibitors of KCHN2 3.1: Mutant qHTS; Potassium voltage-gated channel subfamily H member 2, brain isoform KCNH2 3.1 (human); activity change, % (tested at about 1.8 µM); 340,000 compounds, 0.95% hits; U2OS KCNH2 3.1, thallium flux FluxOr; stronger effect = lower value;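 active means maximum activity change below -70%; inconclusive means maximum activity change from -70% to -50%; inactive means maximum activity change above -50%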;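 further: thallium influx rate constant from kinetic fluorescence after stimulation buffer; on the % scale 0 is the no-effect control and ±100 the full control effect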
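Virally transduced U2OS (3.1 isoform, 4 h infection in dark at RT) → overnight 37 C → FluxOr + Red40 in HBSS/HEPES, 45 min → stimulation buffer, 2 min kinetic read → rate constant vs DMSO controls.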
KCNH2 WT inh: qHTS for Inhibitors of KCHN2 3.1: Wildtype qHTS; AID 720551, 2013; activity change, % at 1.84 µM; Voltage-gated inwardly rectifying potassium channel KCNH2 (Homo sapiens), Q12809; U2OS, BacMam KCNH2, thallium flux FluxOr; stronger effect = lower value; 340,000 compounds, 0.37% hits;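 active means maximum activity change below -70%; inconclusive means maximum activity change between -70% and -50%; inactive means maximum activity change above -50%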; further: on the % scale 0 is the no-effect control and ±100 the full control effect
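U2OS cells were transduced with wild-type KCNH2 virus (2.03 x 10^8 / mL) for 4 h at room temperature, then cultured overnight at 37 C. Thallium flux was read with FluxOr dye. Rate constants were normalized to DMSO controls.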
GLS inhibitor: qHTS for Inhibitors of Glutaminase (GLS); Glutaminase kidney isoform, mitochondrial (Homo sapiens), O94925; GLS enzymatic activity, qHTS titration; Potency, µM (top dose mostly 45.5 µM), inactives show top-dose activity change, negative = inhibition, most hits filed as inhibitors; 410,000 compounds, 0.21% hits; AID 624170, 2012; further: potency means the concentration at half of the fitted maximal effect; on the % scale 0 is the no-effect control and ±100 the full control effect
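Human kidney-isoform GLS in 45 mM KH2PO4 pH 8.2, 0.02% Tween-20, with compound, started with 1mM L-Glutamine (added stock). Glutamate oxidase/HRP/Amplex red coupled fluorescence read at start and after 30 min at RT.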
HEK293 tox: qHTS of GLP-1 Receptor Inverse Agonists: Cytotox Screen; HEK293 cAMP-luciferase reporter cells, luminescence, 24 h; Potency, µM (titrated, usually from 38.3 µM), for the others: top-dose activity change, negative = inhibition, usual class: inhibitors; 410,000 compounds, 0.13% hits; AID 624418, 2012;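 further: loss of luciferase light is scored as toxicity; potency means the concentration at half of the fitted maximal effect; on the % scale 0 is the no-effect control and ±100 the full control effect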
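Quantitative HTS format, 1536 wells, 200 cells/uL seeded. Compounds: 23 nL, 24 h, 37 °C. Detection: luciferase reagent, luminescence at 12 min RT; decreased signal taken as cytotoxic.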
GLP-1R agonist: qHTS of GLP-1 Receptor Agonists. AID 624172, 2012. HEK293 GLP-1R CRE-luciferase, luminescence, 4-6 h; cells express a hypersensitive GLP-1R form. 380,000 compounds, 0.007% hits. Glucagon-like peptide 1 receptor (Homo sapiens), P43220. Potency, µM (titrated, usually from 45.6 µM), inactives show at the highest dose activation, actives largely listed as activators; further: potency means the concentration at half of the fitted maximal effect; % of control where 0% means no effect
Target sequence (P43220 whole entry, looked up): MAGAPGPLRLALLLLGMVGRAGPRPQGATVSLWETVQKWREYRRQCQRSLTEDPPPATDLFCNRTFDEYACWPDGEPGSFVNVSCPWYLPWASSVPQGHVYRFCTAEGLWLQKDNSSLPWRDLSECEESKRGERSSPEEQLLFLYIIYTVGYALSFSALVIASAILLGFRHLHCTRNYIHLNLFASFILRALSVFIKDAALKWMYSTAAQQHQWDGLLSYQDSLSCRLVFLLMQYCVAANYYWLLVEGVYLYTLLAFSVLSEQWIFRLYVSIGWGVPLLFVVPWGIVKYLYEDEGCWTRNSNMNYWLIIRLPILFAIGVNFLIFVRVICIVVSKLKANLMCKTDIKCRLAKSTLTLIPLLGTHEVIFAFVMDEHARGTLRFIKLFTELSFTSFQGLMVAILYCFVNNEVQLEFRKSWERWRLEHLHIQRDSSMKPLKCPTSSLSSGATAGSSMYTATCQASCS
GLP-1R inv ag: qHTS of GLP-1 Receptor Inverse Agonists (Inhibition Mode); Glucagon-like peptide 1 receptor (Homo sapiens), P43220; HEK293 GLP-1R CRE-luciferase, luminescence, 24 h; GLP-1R form is constitutively active; Potency, µM (series often up to 38.3 µM), inactives show at the top dose activity change, negative = inhibition, actives largely listed as inhibitors; 410,000 compounds, 1.6% hits; further: potency means the concentration at half of the fitted maximal effect; on the % scale 0 is the no-effect control and ±100 the full control effect; nearly all actives have a fitted effect of over 55% in size
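Cells are plated, allowed 12 hours at 37 deg C, then treated with compounds for 24 hr before luciferase detection reagent is added and luminescence is read after 12 min at room temperature. The HEK293 line carries constitutively active GLP-1R with a cAMP-responsive reporter.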
* = called active by the depositor; ? = inconclusive; nt = no result shown. Unless noted, the call rests on the fitted dose curve; in most records, active means well fitted curve in the direction sought with a large enough effect; inconclusive means small, poorly fitted or top-dose-only effect, or another doubt; inactive means no such curve, though single readings can be large; an effect the other way counts as inactive or inconclusive.

SMILES	KCNH2 3.1 block	KCNH2 WT inh	GLS inhibitor	HEK293 tox	GLP-1R agonist	GLP-1R inv ag
Cc1ccc(S(=O)(=O)Nc2nc(CN3CCOCC3)nc3sc(C(=O)O)c(C)c23)cc1	-5.1	-7.7	17.8µM*	-10.3%	-1.4%	16.9%
CC1CCC(C(C)C)C(OC(=O)COC(=O)c2ccc(N)cc2)C1 (centres undefined)	4.1	-6.7	-5.2%	-20.3%	17.8%	?
S=C(NCCc1ccccc1)NCC(c1ccco1)N1CCCCC1 (centres undefined)	-19.2	4.8	-0.9%	-24.2%	22.7%	7.08µM*
CCOc1ccc(N=Nc2ccc(O)c3ncccc23)cc1	-0.3	3.7	-3.5%	-7.8%	0.8%	-8.9%
CC1CC2C3CCC4=CC(=O)C=CC4(C)[C@@]3(F)C(O)CC2(C)[C@@]1(O)C(=O)CCl (some centres undefined)	nt	nt	5.9%	nt	3.5%	nt
OC[C@H]1O[C@H](OC/C=C/c2ccccc2)[C@H](O)[C@@H](O)[C@@H]1O	nt	nt	0.3%	nt	-5.7%	nt
O=C(Nc1ccc(Br)cc1)/C(=C/c1cccc([N+](=O)[O-])c1)NC(=O)C1CCCCC1	-89.8*	-96.5*	2.1%	?	-11.0%	?
Cc1ccc(S(=O)(=O)NCCc2csc(-c3ccc(Cl)cc3)n2)cc1	nt	nt	-8.1%	-1.4%	-1.9%	?
Cc1cccc(OC(C)C(=O)Nc2cc(S(=O)(=O)N3CCCCC3)ccc2C)c1 (centres undefined)	-2.7	1.9	5.0%	-0.3%	2.8%	?
COc1ccc(C[C@H]2CN3C(=NC[C@H]3C)N2CCNC(=O)c2ccc(C)c(Br)c2)cc1	-75.8*	-35.3	0.9%	4.2%	16.5%	?
O=C1CCc2cc(NS(=O)(=O)c3ccccc3)cc3c2N1CC3	-0.4	1.5	18.8%	-0.1%	14.3%	27.5%
N=C(N)c1ccc(OCCCOc2ccc(C(=N)N)cc2Br)c(Br)c1	nt	nt	3.9%	nt	-1.2%	nt
C=C1CCN([C@@H](Cc2ccccc2)C(=O)NCc2ccc(Cl)c(Cl)c2)S(=O)(=O)c2ccccc21	-17.2	4.3	-4.6%	8.0%	2.6%	11.2µM*
Cc1ccc(C)c(NC(=O)CSc2nnc(-c3cc4occc4n3C)n2-c2ccccc2C)c1	nt	nt	5.2%	-3.1%	nt	11.2µM*
Cc1cc(C)cc(NC(=S)N2CCC(NC(=O)C3CC3)CC2)c1	-10.6	-95.4*	3.8%	-3.6%	9.1%	-1.7%
OCc1ccccc1OCCCN1CCC(Cc2ccccc2)CC1	-89.6*	-3.1	6.2%	-12.5%	-0.1%	?
Cc1cc(NC(=O)CN2C(=O)NC3(CCCCCC3)C2=O)ccc1Br	-3.9	-0.9	-1.9%	-16.1%	21.2%	10µM*
Cc1ccc(N2C(=O)N(CC(=O)Nc3ccc(C)cc3C)C(=O)C2C)cc1 (centres undefined)	-0.9	1.4	-7.6%	-2.4%	4.0%	?
CCN(c1ccccc1)S(=O)(=O)c1ccc(-c2cc(C)no2)s1	nt	nt	-20.2%	-30.6%	nt	?
COc1ccc(-c2nc3ccc(C)cn3c2NCc2ccc3c(c2)OCO3)cc1	-35.3	40.2	-0.3%	-21.0%	15.9%	5.4%
COc1ccc(C(=O)/C=C/c2cn(CC(O)CN3CCc4ccccc43)c3ccccc23)cc1OC (centres undefined)	nt	nt	-2.9%	-23.3%	nt	10µM*
S=C(Nc1ccc(Cl)cc1)NC1CCCCC1	14.0	3.6	-5.5%	?	11.9%	10µM*
O=C(c1cnn2ccccc12)N(Cc1ccco1)C1CCCC1	7.6	-3.6	-2.5%	?	17.9%	3.55µM*
COc1ccc(CCC(=O)Nc2ccc(Cl)c(S(=O)(=O)N3CCCC3)c2)cc1	-13.6	0.3	-0.3%	-4.3%	-3.5%	10µM*
COc1ccc(OC)c(NC(=O)c2c(C)oc3ncnc(N4CCOCC4)c23)c1	nt	nt	-2.8%	-2.7%	nt	-1.9%
SMILES	KCNH2 3.1 block	KCNH2 WT inh	GLS inhibitor	HEK293 tox	GLP-1R agonist	GLP-1R inv ag
COc1cccc(CNC(=O)C(C)n2ccc3cc(S(=O)(=O)N4CCCC4)ccc32)c1 (centres undefined)	19.2	5.5	-0.7%	-8.6%	9.0%	-21.6%
O=C(NC1CC1)C1=C[C@H](c2csc3ccccc23)C[C@H](OCc2ccc(CO)cc2)O1	6.1	2.0	1.5%	0.2%	10.8%	-11.9%
CCc1ccc(OCC(O)CN2CCN(c3ccccn3)CC2)cc1 (centres undefined)	-34.1	30.7	9.9%	-1.5%	-2.4%	?
O=C(NCCc1ccccc1C(F)(F)F)C1CCC(=O)N(CCCN2CCCC2=O)C1 (centres undefined)	7.4	-9.4	2.1%	-8.8%	-6.7%	-4.3%
Cc1ccc(OCC(=O)c2cc(C)c(C)cc2C)c([N+](=O)[O-])n1	-2.2	3.4	-5.3%	-20.5%	-16.6%	48.4%
CCOC(=O)C1CCN(C(=O)c2c(-c3ccccc3)noc2C)CC1	-75.4*	3.1	4.1%	8.7%	1.0%	-2.6%
CC(=O)NC(CC(=O)NNC(=O)c1cccs1)c1ccccc1 (centres undefined)	-1.3	4.9	9.3%	6.9%	1.7%	14.0%
Cc1cccc(-c2ccc3c(c2)C2CC3CCN2C(=O)OCc2ccccc2)c1 (centres undefined)	3.3	2.4	-4.4%	-1.1%	0.8%	?
COc1cc2nc(Nc3ccc(C)c(C)c3)nc(N)c2cc1OC	-11.2	2.3	3.2%	?	14.5%	10µM*
FC(F)(F)c1cccc(NC(=S)NC(c2ccccc2)c2ccccc2)c1	-7.1	-0.2	-1.6%	7.9%	5.5%	2.82µM*
CC1=C(C(N)=O)C(c2cccc(F)c2)n2nc(SCc3ccccc3)nc2N1 (centres undefined)	nt	nt	10.5%	-4.9%	nt	5.9%
CC1(C)CC[C@]2(C(=O)n3ccnc3)CC[C@]3(C)[C@H](C(=O)C=C4[C@@]5(C)C=C(C#N)C(=O)C(C)(C)[C@@H]5CC[C@]43C)[C@@H]2C1	0.2	5.8	10µM*	-10.2%	-1.7%	2.51µM*
O=C(CCn1c(=O)c2sccc2n(CC(=O)NCc2ccco2)c1=O)NCc1ccccc1	3.0	-254.0*	-8.2%	-6.2%	1.8%	2.4%
CN(C(=O)CSc1nc2ccc(NC(=O)c3ccccc3F)cc2s1)c1ccccc1	nt	nt	5.0%	4.4%	nt	12.5%
Cc1ccccc1OCC(O)CNC1CCC(NCC(O)COc2ccccc2C)CC1 (centres undefined)	-28.2	5.6	-2.2%	?	-9.6%	1.26µM*

Bioassay records as filed in PubChem BioAssay.
